In the OligoGym collection one finds sensor-assay potency score (higher = more potent) data, which are given here for 39 sequences.
Note: reference of the scale not given here.

The first experiment addresses EPHA8. The experiment is described as follows: pooled miR-30 sensor sort-seq; sequence = guide strand. Particulars: shRNA.
In the case of TCCAGAGTCACTGATGTCCCAT, the sensor-assay potency score (higher = more potent) is -0.773.
The sequence TCATACTCCAGGATGATGCCGT displayed a sensor-assay potency score (higher = more potent) of 0.44.
On the same count and under the same terms, the same measure for ATTTTCTCGATGTGGATCCTAG: -0.272; for TAGTACTTGATCTCATACTCCA: -0.186; for TGCATCTTCTCCTCGTCCGAGT: -1.08.
On the same count and under the same terms, the same measure for TCTCGTAGTACTTGATCTCATA: -1.09.
For TCGATTTTGAGGAACTGGCTTT, the sensor-assay potency score (higher = more potent) was -0.582.
Sequence TTCTCGTAGTACTTGATCTCAT came in with a sensor-assay potency score (higher = more potent) of -0.461.
On the same count and under the same terms, the same measure for TTGATCTCAGCATAGACGCGCC: -0.595.
TAGCTGAGGTCACAGTGGCAGG registered a sensor-assay potency score (higher = more potent) of -1.64.
On the same count and under the same terms, as for TTGACGGATCACCACCACCTGG, the figure is -1.47; as for TTGCTGTCAACCAGGACGTTGC, -1.32; as for TTGTCCTTCTCGTAGTACTTGA, -0.781.
Still for that read-out and setting: as for TCTGATAGTGCATCTTCTCCTC, the figure is 0.0792; as for TTTGAGGAACTGGCTTTCTTGT, -1.09.
Still for that read-out and setting: the same measure for TAGCCGGCACTGCACACGCATT: -1.71.

A further experiment concerns the target EPHB3. The experiment is described as above. Particulars: shRNA.
In turn, TATGACAGCACCAAGGGCGGGG registered a sensor-assay potency score (higher = more potent) of -0.054.
Same read-out and setting: the same measure for TTGTACAGGAGGTCATCCCGGC: -0.315; for TTACACACCTGGTATGTGCGGA: 0.227.
Still for that read-out and setting: the same measure for TGAGGTTTCATTCACATTGGAG: -0.889; for TTGAGCTCCACGTAGACCCGCT: 0.189.
On the same count and under the same terms, as for TCGTAGTCCAGGATGACTCCGT, the figure is -0.375; as for TCACATTGGAGATCACACCTCG, 0.593; as for TAGCAGAAGTGAACTTCCGATA, -0.801.
Turning to TACTTCATCTCGTAGTCCAGGA, the sensor-assay potency score (higher = more potent) was -0.409.
TTCATCTGGCTGGTCACTGTGG: the sensor-assay potency score (higher = more potent) is -0.423.
The sequence TCACCAACTGTCGTGAAGGTTG yielded a sensor-assay potency score (higher = more potent) of -0.896.
Still for that read-out and setting: as for TTGTTCTGGCTTGACTCGCGCA, the figure is -0.743; as for TTGCAGATGACATTGTACAGGA, -0.122; as for ATTGCGGATGAGCTTGTCCAGG, -1.31.
Consider TACTGCTGCAGCTTCTCCGTGT, for which the sensor-assay potency score (higher = more potent) was 0.38.
Same read-out and setting: as for TCTCCGTGTACTCCGAATCAGA, the figure is -1.2; as for TTGCTGTTGACAAGGATGTTGC, -0.897.
Still for that read-out and setting: the same measure for TTGCAGTAGAGCTTGAGTGGCA: -0.145; for TAGTCCAGGATGACTCCGTTGG: -0.557; for AACTGGTGTAGGTAGGATCGGA: -0.385.
On the same count and under the same terms, the same measure for ATGACAATTCCGTAGCTCCAGA: -1.32.
Regarding TTGTCATCACAGCGTGAGCAGG, the sensor-assay potency score (higher = more potent) was -1.61.
The same measure, in the same setting: the same measure for TTGTGGTCTCAAACTCGGCAGG: -1.08.
